About 79,000 compounds went through this panel and 15% of them were active in at least one assay; those are over-represented in the sample as a whole. Calls of active or inactive are those of the source. Cut-off read from the data, not from the text of the source: active = growth inhibition above about 70%; inactive = the rest. Where a SMILES comes first, the peptide text is derived from it. The star is where a group is joined. Cbz = O=C(OCc1ccccc1)*
Columns and labels:
[1] = NCI Yeast Anticancer Drug Screen. Data for the rad50 strain (AID 155);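 note: 0% = growth of vehicle-only cultures of the same strain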; conditions: S. cerevisiae rad50 strain growth inhibition; at 50.0 µM; stronger effect = higher value
Outline: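 Relative growth inhibition (compound vs vehicle) was measured in yeast with a defined repair-gene alteration.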

[2] = NCI Yeast Anticancer Drug Screen. Data for the mec2-1 strain (AID 157); conditions: S. cerevisiae mec2-1 strain, at 50.0 µM, stronger effect = higher value
Outline: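 Test agents were screened against the mec2-1 yeast strain, with defined DNA repair or cell cycle alteration. Growth was scored as inhibition against vehicle-only controls.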

[3] = NCI Yeast Anticancer Drug Screen. Data for the sgs1 mgt1 strain (AID 161);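 note: 0% = growth of cultures given vehicle only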; conditions: S. cerevisiae sgs1 mgt1 strain, at 50.0 µM, stronger effect = higher value
Outline: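 Mutant yeast exposed to compound; growth scored against vehicle-only wells.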

[4] = NCI Yeast Anticancer Drug Screen. Data for the cln2 rad14 strain (AID 165);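 note: 0% = growth equal to vehicle treated cultures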; conditions: S. cerevisiae cln2 rad14 strain, at 50.0 µM, stronger effect = higher value
Outline: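 Growth of compound-exposed yeast (cln2 rad14 genotype) measured and expressed as inhibition relative to vehicle.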

[5] = NCI Yeast Anticancer Drug Screen. Data for the bub3 strain (AID 167); conditions: S. cerevisiae bub3 mutant strain, at 50.0 µM, stronger effect = higher value
Outline: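 Screening used yeast with an engineered genetic alteration affecting cell cycle control. Compound-exposed cultures were compared with vehicle cultures, and reduced growth was taken as inhibition.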

[6] = NCI Yeast Anticancer Drug Screen. Data for the mlh1 rad18 strain (AID 175); conditions: S. cerevisiae mlh1 rad18 strain growth inhibition; at 50.0 µM; stronger effect = higher value
Outline: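 In this whole-cell yeast screen, a strain with altered DNA damage repair is challenged with compound, and its growth is measured against matched vehicle-treated controls.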

Measured: growth inhibition

CC(=O)Oc1ccc(/C=N\N(C)CN(C)/N=C/c2ccc(OC(C)=O)cc2)cc1
inactive: [1] 14% | [2] -9.65% | [3] 31.6% | [4] 18.4% | [5] 1.65% | [6] 17.7%

CCC1(CCCCCBr)OCCO1
inactive: [1] 13.9% | [2] 12.6% | [3] 19.6% | [4] 10.2% | [5] 14.8% | [6] 7.9%

CC(C)C1OC2OCCCC2C(C(C)C)O1 (stereo not drawn)
inactive: [1] 17.2% | [2] -5.85% | [3] 8.15% | [4] -11.9% | [5] -22.1% | [6] 11%

O=S(=O)(Nc1ncccn1)c1ccc(N=NSC2=NC=NC3=NC=NC32)cc1 (stereo not drawn)
inactive: [1] 21.3% | [2] 17.4% | [3] 20.5% | [4] 4% | [5] 0.05% | [6] 11.8%

CC(=O)N1C(Nc2ccccc2)CCN1c1ccccc1 (stereo not drawn)
inactive: [1] -24.2% | [2] -31.5% | [3] -14.1% | [4] 10.9% | [5] 2.05% | [6] -8.35%

CSS(=O)(=O)C(c1ccccc1)c1ccccc1
inactive: [1] -14.6% | [2] 2.55% | [3] -2.1% | [4] -2.45% | [5] 60.2% | [6] -14.8%

CCC1OC(=O)C(CC)OC1=O (stereo not drawn)
inactive: [1] -5.75% | [2] -20.2% | [3] -25.6% | [4] -2.05% | [5] -28.9% | [6] -24.4%

COc1ccc(C(=O)c2ccccc2)c(OC(=O)Nc2ccc(Cl)cc2)c1
inactive: [1] 14.8% | [2] -3.4% | [3] 14.9% | [4] 3.8% | [5] 12.6% | [6] 16.6%

NC(=O)NNC(=O)NC12CC3CC(CC(C3)C1)C2
inactive: [1] -19% | [2] -11.8% | [3] -10.2% | [4] -45.8% | [5] 0.65% | [6] 21.6%

CCc1c(Sc2ccccn2)n(COCc2ccccc2)c(=O)[nH]c1=O
inactive: [1] -14.5% | [2] -4.4% | [3] -24.9% | [4] -16.4% | [5] -17.8% | [6] -16.1%

COc1ccc(COC(=O)Nc2cccc(Cl)c2)cc1OC
inactive: [1] -11.5% | [2] 30% | [3] 20.1% | [4] -24.2% | [5] 30.8% | [6] 35.8%

O=C1Cc2nc3ccccc3nc2CC(=O)c2ccccc21
inactive: [1] 4.9% | [2] 10.9% | [3] 9.35% | [4] -19.9% | [5] -12.1% | [6] 13.3%

CCCCCCCCCCCCCC1CCC(CC)N1 (stereo not drawn)
active: [1] 92% | [2] 93.7% | [3] 92.2% | [4] 91.6% | [5] 91.8% | [6] 91.8%

O=c1oc2c(CN3CCOCC3)c(O)ccc2c2c1CCCC2
inactive: [1] 24.8% | [2] 21.5% | [3] 22.8% | [4] 29.9% | [5] 43.6% | [6] 31.9%

N#CC(/C(=N/NC(N)=S)C(=O)Nc1cccc(Cl)c1)c1ccccc1 (stereo not drawn)
inactive: [1] -23.9% | [2] 13.8% | [3] 10.4% | [4] 18.3% | [5] 12.9% | [6] 31.2%

CC(C)(C)NC1=C([N+](=O)[O-])CCCC1
inactive: [1] 4.25% | [2] 6% | [3] -1.05% | [4] -19.6% | [5] 11.9% | [6] 4.5%

O=C1O/C(=C(\Br)c2ccc([N+](=O)[O-])cc2)c2ccccc21
inactive: [1] 30.4% | [2] -27.4% | [3] 19.4% | [4] 0.85% | [5] -5.9% | [6] 1.05%

CCCCCC(=O)Cc1cc(OC)cc2c1C(=O)Oc1cc(O)c(C(=O)O)c(CC(=O)CCCCC)c1O2
active: [1] 83% | [2] 86.5% | [3] 85.8% | [4] 79.4% | [5] 80.1% | [6] 78.1%

O=C1NC(c2cccc3c2OCO3)N=C2Oc3ccccc3C=C12 (stereo not drawn)
inactive: [1] 9.95% | [2] 1.95% | [3] 9.45% | [4] 7.8% | [5] -4.05% | [6] -10.6%

Cc1cc(-c2cc(C)on2)no1
inactive: [1] -44.7% | [2] -2.75% | [3] -15.9% | [4] -30.1% | [5] -6.15% | [6] -3.25%

Nc1ccc(N)c2cc(S(=O)(=O)O)ccc12
inactive: [1] 3.85% | [2] -4.8% | [3] -5.1% | [4] 6.4% | [5] -16.2% | [6] 7.9%

N#CC(C#N)=C1CCNCC1
inactive: [1] -12.8% | [2] -5.5% | [3] -6.3% | [4] -8.35% | [5] 3.65% | [6] 0.9%

CC(C(=O)O)c1ncnn1-c1ccccc1 (stereo not drawn)
inactive: [1] -3.35% | [2] 41% | [3] 6.45% | [4] 4.85% | [5] 10.6% | [6] 2.65%

CC1(CCC(=O)c2ccc3c(c2)OCO3)OCCO1
inactive: [1] 31.8% | [2] 8.95% | [3] 23.4% | [4] 14% | [5] 24.6% | [6] 26.9%

COc1ccccc1/C=C/c1nc2ccccc2o1
inactive: [1] 47.6% | [2] 19.7% | [3] 56.1% | [4] 13.6% | [5] 59.8% | [6] 53%

NC(N)=NC(=O)c1ccccc1
inactive: [1] -26.4% | [2] -12.2% | [3] -9.55% | [4] -23.1% | [5] -0.55% | [6] 12.9%

Fc1ccc(CN2COc3c(ccc4cccnc34)C2)c(F)c1
inactive: [1] 57.6% | [2] 43.6% | [3] 57.1% | [4] 29.6% | [5] 49% | [6] 52.2%

CC(=O)Nc1ccc(NC(=O)Nc2cccc(C(C)=O)c2)cc1
inactive: [1] 7.3% | [2] 27.2% | [3] 9.35% | [4] 0.3% | [5] 22.6% | [6] 28.6%

NOCc1cc(Cl)sc1Cl
inactive: [1] 24.9% | [2] -2.9% | [3] 6.1% | [4] 60% | [5] -23.9% | [6] 11.3%

Cc1nn(C(=O)Cc2ccccc2)c2c1C(c1ccc([N+](=O)[O-])cc1)SC(N)=N2 (stereo not drawn)
inactive: [1] 11.4% | [2] 9.9% | [3] 22.4% | [4] 15.8% | [5] 8.15% | [6] 9.75%

COc1cc(C(CC(=O)O)CC(=O)O)cc(OC)c1OC
inactive: [1] -2.45% | [2] -8.8% | [3] 25.4% | [4] 7.05% | [5] 15.6% | [6] 12.6%

COc1cc(O)c2c(c1)C(=O)c1cc3c(c(O)c1C2=O)CC(OC)C(C)(O)C3O (stereo not drawn)
active: [1] 90.5% | [2] 91.3% | [3] 91.8% | [4] 88.5% | [5] 91.8% | [6] 91.2%

O=C1OC(Nc2ccccc2)C(Cl)=C1Cl (stereo not drawn)
inactive: [1] 38.1% | [2] 13.8% | [3] 22.5% | [4] 20.3% | [5] 6.2% | [6] -0.15%

COC(=O)C(CO)NC(=O)C(CO)NC(=O)OCc1ccccc1 (stereo not drawn) (Cbz-Ser-Ser-OMe; configuration not given here)
inactive: [1] -9.8% | [2] 3.7% | [3] -0.25% | [4] 7.4% | [5] -10% | [6] -16.4%

CCN1CSC(=S)N(Cc2ccccc2)C1
inactive: [1] 16.9% | [2] 6.3% | [3] 50.3% | [4] 4.55% | [5] 28.2% | [6] 32.6%

Cn1c(=O)c2[nH]c(CSc3ccccc3)nc2n(C)c1=O
inactive: [1] 9% | [2] -5.15% | [3] 6.2% | [4] -2.1% | [5] 21.8% | [6] -14.8%

C=CCOc1ccc(C2C(C(=O)OCC)C(=O)CC(C)(O)C2C(=O)OCC)cc1OC (stereo not drawn)
inactive: [1] -6.25% | [2] -11.3% | [3] -7.15% | [4] -24% | [5] 1.35% | [6] -7.45%

Nc1nc(N)[n+]([O-])c(N)c1NCO
inactive: [1] -4.85% | [2] 2.9% | [3] -40% | [4] -50.8% | [5] -14% | [6] -25.3%

Cc1cc2c(-c3ccc(Cl)cc3)oc(-c3ccc(Cl)cc3)c2cc1C
inactive: [1] -7.35% | [2] 15.8% | [3] -6.35% | [4] 2.85% | [5] -15.4% | [6] -9.5%

CC(=O)C1C(=O)C(=O)N(Cc2ccccc2)C1=O (stereo not drawn)
inactive: [1] -20.4% | [2] -13.8% | [3] -27.4% | [4] -19.3% | [5] -7.4% | [6] -19.6%

CCOC(=O)CCNc1nc(N)nc(C)c1NC=O
inactive: [1] -11.9% | [2] 5.55% | [3] -16.5% | [4] 9.7% | [5] 5.9% | [6] 16.9%

CCCC(C)C1(CCC)C(=O)N=C(N)N=C1N (stereo not drawn)
inactive: [1] 3.8% | [2] 7.75% | [3] -3.9% | [4] 12.4% | [5] -2.8% | [6] -10.5%

CCOC(CNCc1ccncc1)OCC
inactive: [1] -19.8% | [2] -20.3% | [3] -26.8% | [4] 4.9% | [5] -31% | [6] -10.9%

Source: PubChem BioAssay (NCI)
